Results from article PMC7862700, “An all-to-all approach to the identification of sequence-specific readers for epigenetic DNA modifications on cytosine”.

Assays:
Test in all cases: DAPPL (digital affinity profiling via proximity ligation, sequencing); 10 mM Tris-HCl pH 7.5, 50 mM NaCl, 1 mM DTT, 4% glycerol, room temperature, 30 min; GST-TFs on glutathione beads, 16-mer random dsDNA library, 0.1% formaldehyde crosslink after washing; high values mean tight binding
[1] = molecular target: T1, FLI1 (Homo sapiens, UniProt Q01543 1-452); details: protein: recombinant; tags: N-terminal GST; dsDNA, one strand shown
T1 sequence: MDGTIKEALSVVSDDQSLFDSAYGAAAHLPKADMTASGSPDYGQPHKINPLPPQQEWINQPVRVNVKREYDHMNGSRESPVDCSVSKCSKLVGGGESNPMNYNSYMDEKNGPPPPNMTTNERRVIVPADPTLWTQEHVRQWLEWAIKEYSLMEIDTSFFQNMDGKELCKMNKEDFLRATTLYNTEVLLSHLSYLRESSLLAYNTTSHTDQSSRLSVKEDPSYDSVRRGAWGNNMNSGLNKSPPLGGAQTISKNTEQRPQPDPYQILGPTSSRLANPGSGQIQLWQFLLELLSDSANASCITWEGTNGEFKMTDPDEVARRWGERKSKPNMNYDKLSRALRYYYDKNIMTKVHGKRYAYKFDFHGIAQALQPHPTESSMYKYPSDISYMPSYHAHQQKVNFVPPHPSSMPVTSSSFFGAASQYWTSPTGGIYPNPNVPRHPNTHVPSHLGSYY
How it was run: (§1)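 GST fusions of human transcription factors were expressed in yeast and captured with glutathione beads. Once given DNA barcodes and pooled alongside a tag-only sample, they were incubated for 30 min at room temperature with 200 nmole of a random double-stranded 16-mer DNA library in Tris/NaCl/DTT/glycerol buffer, then washed, crosslinked (0.1% formaldehyde), proximity-ligated, PCR-amplified and sequenced on an Illumina NextSeq500. The binding signal of each hexamer is its read frequency for a factor divided by its frequency for the tag-only sample.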

[2] = molecular target: T2, ELK1 (Homo sapiens, UniProt P19419 1-428); details: protein: recombinant; tags: N-terminal GST; dsDNA, one strand shown
T2 sequence: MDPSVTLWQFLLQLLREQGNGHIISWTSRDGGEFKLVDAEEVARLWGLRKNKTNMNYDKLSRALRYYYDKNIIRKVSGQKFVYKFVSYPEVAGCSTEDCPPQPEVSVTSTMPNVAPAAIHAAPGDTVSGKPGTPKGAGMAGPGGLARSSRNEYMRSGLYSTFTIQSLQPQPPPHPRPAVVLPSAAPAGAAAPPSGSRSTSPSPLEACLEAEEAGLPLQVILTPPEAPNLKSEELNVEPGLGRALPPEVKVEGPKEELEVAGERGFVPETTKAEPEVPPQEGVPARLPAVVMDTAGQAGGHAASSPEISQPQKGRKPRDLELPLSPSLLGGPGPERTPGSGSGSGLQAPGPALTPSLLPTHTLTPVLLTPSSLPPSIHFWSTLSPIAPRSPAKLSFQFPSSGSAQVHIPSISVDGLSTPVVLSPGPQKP
How it was run: as §1

[3] = molecular target: T3, GABPA (Homo sapiens, UniProt Q06546 1-454); details: protein: recombinant; tags: N-terminal GST; dsDNA, one strand shown
T3 sequence: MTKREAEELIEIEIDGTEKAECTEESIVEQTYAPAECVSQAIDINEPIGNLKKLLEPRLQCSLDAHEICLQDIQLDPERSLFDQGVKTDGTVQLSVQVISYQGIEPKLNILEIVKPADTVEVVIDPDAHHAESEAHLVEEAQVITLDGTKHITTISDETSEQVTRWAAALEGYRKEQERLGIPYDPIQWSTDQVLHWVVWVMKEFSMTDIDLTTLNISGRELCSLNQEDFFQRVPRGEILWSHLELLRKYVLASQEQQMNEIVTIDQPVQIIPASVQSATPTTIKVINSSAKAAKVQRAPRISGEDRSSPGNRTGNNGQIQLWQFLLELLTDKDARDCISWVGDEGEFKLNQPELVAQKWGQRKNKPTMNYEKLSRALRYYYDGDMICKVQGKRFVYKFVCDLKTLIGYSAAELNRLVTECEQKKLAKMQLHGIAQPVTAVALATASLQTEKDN
How it was run: as §1

[4] = molecular target: T4, ERG (Homo sapiens, UniProt P11308 1-479); details: protein: recombinant; tags: N-terminal GST; dsDNA, one strand shown
T4 sequence: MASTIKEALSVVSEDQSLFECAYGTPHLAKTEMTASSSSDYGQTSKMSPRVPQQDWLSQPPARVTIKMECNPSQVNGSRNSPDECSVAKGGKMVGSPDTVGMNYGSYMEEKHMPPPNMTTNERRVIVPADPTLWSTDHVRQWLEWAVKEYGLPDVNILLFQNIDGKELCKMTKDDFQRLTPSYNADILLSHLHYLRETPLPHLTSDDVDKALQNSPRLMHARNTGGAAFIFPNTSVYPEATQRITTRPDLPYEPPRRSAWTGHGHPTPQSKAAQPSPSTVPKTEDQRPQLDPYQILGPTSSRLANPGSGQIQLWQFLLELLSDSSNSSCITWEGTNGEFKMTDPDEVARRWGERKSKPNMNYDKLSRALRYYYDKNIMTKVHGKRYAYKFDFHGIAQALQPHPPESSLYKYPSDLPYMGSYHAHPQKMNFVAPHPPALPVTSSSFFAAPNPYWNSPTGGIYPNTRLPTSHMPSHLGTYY
How it was run: as §1

[5] = molecular target: ELF1 (Homo sapiens, UniProt P32519 1-619); details: protein: recombinant; tags: N-terminal GST; dsDNA, one strand shown
How it was run: as §1

[6] = molecular target: T5, EHF (Homo sapiens, UniProt Q9NZC4 1-300); details: protein: recombinant; tags: N-terminal GST; dsDNA, one strand shown
T5 sequence: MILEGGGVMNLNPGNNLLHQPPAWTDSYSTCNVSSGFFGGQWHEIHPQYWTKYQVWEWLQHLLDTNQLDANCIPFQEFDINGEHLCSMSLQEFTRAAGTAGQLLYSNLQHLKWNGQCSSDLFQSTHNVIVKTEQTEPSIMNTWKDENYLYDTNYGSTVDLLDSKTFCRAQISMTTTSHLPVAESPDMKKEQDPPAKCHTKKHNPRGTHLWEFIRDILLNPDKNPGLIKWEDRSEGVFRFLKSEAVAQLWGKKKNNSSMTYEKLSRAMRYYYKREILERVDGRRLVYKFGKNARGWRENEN
How it was run: as §1

[7] = molecular target: SPI1 (Homo sapiens, UniProt P17947 1-270); details: protein: recombinant; tags: N-terminal GST; dsDNA, one strand shown
How it was run: as §1

[8] = molecular target: SPIB (Homo sapiens, UniProt Q01892 1-262); details: protein: recombinant; tags: N-terminal GST; dsDNA, one strand shown
How it was run: as §1

[9] = molecular target: T6, ELK3 (Homo sapiens, UniProt P41970 1-407); details: protein: recombinant; tags: N-terminal GST; dsDNA, one strand shown
T6 sequence: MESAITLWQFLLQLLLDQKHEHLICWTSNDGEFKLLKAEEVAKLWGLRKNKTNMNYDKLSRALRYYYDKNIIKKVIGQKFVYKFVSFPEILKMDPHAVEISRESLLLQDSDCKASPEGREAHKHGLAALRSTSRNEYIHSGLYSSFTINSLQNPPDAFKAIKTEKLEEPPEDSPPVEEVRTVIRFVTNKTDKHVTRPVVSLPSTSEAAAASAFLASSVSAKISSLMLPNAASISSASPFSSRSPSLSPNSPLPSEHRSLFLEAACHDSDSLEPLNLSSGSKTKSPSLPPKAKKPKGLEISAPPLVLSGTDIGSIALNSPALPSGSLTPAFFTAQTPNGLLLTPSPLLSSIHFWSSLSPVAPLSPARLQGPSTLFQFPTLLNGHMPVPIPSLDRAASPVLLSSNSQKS
How it was run: as §1

[10] = molecular target: T7, FEV (Homo sapiens, UniProt Q99581 1-238); details: protein: recombinant; tags: N-terminal GST; dsDNA, one strand shown
T7 sequence: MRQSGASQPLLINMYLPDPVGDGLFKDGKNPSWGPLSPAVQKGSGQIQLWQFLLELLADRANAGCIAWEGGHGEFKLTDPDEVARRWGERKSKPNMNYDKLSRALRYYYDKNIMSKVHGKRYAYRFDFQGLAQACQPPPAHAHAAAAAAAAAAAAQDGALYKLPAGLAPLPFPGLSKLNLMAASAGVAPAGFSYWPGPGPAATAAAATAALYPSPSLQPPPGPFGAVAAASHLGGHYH
How it was run: as §1

[11] = molecular target: ETV5 (Homo sapiens, UniProt P41161 1-510); details: protein: recombinant; tags: N-terminal GST; dsDNA, one strand shown
How it was run: as §1

[12] = molecular target: HSF1 (Homo sapiens, UniProt Q00613 1-529); details: protein: recombinant; tags: N-terminal GST; chain copies: 3; dsDNA, one strand shown
How it was run: as §1

[13] = molecular target: T8, SPIC (Homo sapiens, UniProt Q8N5J4 1-248); details: protein: recombinant; tags: N-terminal GST; dsDNA, one strand shown
T8 sequence: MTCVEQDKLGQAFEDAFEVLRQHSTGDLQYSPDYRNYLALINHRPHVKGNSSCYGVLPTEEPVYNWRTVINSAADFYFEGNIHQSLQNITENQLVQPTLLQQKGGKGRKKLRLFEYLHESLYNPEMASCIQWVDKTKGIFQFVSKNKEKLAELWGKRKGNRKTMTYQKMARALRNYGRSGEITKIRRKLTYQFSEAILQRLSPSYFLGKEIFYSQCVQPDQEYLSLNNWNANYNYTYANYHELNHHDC
How it was run: as §1

[14] = molecular target: ELF4 (Homo sapiens, UniProt Q99607 1-663); details: protein: recombinant; tags: N-terminal GST; dsDNA, one strand shown
How it was run: as §1

[15] = molecular target: T9, ELK4 (Homo sapiens, UniProt P28324-2 1-405); details: protein: recombinant; tags: N-terminal GST; dsDNA, one strand shown
T9 sequence: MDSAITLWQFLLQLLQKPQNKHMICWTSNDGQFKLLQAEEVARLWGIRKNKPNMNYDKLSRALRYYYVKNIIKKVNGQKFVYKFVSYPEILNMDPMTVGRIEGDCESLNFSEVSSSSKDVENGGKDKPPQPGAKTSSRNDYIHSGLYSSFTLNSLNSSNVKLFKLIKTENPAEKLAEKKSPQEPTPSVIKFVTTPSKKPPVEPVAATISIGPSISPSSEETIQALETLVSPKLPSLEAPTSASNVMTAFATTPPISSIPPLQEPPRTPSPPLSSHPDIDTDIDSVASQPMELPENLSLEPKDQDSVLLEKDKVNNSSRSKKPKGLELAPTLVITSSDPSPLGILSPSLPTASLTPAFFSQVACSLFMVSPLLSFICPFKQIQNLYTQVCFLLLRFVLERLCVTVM
How it was run: as §1

[16] = molecular target: T10, ETV2 (Homo sapiens, UniProt O00321 1-342); details: protein: recombinant; tags: N-terminal GST; dsDNA, one strand shown
T10 sequence: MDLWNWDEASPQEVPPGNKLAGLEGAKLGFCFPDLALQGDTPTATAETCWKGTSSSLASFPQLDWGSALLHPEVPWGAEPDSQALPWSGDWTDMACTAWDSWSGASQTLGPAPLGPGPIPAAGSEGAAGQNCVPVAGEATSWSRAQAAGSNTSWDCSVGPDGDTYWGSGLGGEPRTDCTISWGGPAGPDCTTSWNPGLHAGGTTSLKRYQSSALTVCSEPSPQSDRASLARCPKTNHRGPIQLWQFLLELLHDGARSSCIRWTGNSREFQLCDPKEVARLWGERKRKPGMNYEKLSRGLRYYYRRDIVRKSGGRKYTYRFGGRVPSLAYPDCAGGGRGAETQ
How it was run: as §1

[17] = molecular target: T11, ELF3 (Homo sapiens, UniProt P78545 1-371); details: protein: recombinant; tags: N-terminal GST; dsDNA, one strand shown
T11 sequence: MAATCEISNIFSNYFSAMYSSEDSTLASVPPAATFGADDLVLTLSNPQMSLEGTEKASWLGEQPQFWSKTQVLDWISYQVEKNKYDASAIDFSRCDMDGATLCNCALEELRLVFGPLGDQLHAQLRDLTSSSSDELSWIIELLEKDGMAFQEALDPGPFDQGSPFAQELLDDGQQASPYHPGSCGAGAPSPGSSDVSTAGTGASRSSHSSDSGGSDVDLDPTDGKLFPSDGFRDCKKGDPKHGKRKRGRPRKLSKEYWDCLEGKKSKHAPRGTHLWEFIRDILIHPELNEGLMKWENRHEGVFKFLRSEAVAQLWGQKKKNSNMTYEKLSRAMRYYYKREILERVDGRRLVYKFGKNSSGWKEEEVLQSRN
How it was run: as §1

[18] = molecular target: CRX (Homo sapiens, UniProt O43186 1-299); details: protein: recombinant; tags: N-terminal GST; dsDNA, one strand shown
How it was run: as §1

[19] = molecular target: ETV1 (Homo sapiens, UniProt P50549 1-477); details: protein: recombinant; tags: N-terminal GST; dsDNA, one strand shown
How it was run: as §1

Chain of ELF1 (P32519 whole entry): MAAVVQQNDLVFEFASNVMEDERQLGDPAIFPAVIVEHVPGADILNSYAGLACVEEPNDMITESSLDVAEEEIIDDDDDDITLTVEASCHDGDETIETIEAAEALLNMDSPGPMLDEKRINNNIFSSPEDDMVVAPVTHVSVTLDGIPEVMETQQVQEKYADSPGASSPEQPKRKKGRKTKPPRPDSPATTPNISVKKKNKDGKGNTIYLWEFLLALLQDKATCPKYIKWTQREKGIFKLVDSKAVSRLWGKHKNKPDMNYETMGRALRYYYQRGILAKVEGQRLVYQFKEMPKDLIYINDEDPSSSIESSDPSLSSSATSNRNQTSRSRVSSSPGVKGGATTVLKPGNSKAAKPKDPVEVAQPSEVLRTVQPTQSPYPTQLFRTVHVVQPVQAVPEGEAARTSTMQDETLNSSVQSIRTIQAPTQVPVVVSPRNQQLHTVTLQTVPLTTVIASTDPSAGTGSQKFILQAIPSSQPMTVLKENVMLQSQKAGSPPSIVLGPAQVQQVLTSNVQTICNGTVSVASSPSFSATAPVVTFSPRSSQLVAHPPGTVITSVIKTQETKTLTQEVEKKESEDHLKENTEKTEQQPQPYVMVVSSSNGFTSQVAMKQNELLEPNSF
Chain of CRX (O43186 whole entry): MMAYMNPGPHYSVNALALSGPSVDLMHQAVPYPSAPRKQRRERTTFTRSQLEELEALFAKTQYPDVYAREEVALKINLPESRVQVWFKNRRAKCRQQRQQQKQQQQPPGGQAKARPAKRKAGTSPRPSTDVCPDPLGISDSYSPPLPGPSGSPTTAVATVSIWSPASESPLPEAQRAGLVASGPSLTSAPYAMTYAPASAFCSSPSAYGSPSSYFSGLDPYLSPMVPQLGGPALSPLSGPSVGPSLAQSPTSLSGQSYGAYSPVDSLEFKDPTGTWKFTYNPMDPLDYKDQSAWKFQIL
Chain of SPIB (Q01892 whole entry): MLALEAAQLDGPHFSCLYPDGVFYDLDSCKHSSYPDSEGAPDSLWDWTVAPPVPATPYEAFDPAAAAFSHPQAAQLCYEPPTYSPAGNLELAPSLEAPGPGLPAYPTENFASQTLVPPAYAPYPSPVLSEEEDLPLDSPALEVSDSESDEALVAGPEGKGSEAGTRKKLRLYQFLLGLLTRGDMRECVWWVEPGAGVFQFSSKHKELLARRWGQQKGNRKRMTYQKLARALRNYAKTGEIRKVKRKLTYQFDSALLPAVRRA
Chain of ETV1 (P50549 whole entry): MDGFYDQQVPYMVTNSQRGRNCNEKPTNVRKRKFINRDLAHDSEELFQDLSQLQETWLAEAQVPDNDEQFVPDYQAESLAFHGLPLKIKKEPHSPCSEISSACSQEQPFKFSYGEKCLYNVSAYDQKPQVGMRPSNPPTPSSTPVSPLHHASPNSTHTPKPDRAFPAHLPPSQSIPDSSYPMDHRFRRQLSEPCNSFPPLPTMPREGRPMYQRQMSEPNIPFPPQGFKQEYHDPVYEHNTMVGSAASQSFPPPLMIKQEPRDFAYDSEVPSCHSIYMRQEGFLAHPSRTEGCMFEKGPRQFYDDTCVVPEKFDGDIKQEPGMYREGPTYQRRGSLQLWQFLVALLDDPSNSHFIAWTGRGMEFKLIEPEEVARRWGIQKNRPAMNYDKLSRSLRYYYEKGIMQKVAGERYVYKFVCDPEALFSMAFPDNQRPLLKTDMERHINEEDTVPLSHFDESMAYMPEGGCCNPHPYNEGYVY
Chain of HSF1 (Q00613 whole entry): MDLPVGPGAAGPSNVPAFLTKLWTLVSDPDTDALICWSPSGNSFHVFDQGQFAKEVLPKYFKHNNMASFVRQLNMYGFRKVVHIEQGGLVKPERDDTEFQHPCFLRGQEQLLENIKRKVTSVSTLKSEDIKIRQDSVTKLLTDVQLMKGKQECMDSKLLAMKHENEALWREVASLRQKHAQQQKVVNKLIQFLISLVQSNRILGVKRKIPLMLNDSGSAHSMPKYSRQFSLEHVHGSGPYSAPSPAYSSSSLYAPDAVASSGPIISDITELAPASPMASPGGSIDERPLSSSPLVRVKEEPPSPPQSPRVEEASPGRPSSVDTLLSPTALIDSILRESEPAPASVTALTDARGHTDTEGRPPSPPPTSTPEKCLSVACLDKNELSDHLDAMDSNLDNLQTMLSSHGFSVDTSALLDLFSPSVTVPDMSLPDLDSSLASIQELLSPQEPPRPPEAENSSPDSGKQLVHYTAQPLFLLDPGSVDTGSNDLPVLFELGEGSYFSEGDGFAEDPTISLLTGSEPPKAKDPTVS
Chain of ETV5 (P41161 whole entry): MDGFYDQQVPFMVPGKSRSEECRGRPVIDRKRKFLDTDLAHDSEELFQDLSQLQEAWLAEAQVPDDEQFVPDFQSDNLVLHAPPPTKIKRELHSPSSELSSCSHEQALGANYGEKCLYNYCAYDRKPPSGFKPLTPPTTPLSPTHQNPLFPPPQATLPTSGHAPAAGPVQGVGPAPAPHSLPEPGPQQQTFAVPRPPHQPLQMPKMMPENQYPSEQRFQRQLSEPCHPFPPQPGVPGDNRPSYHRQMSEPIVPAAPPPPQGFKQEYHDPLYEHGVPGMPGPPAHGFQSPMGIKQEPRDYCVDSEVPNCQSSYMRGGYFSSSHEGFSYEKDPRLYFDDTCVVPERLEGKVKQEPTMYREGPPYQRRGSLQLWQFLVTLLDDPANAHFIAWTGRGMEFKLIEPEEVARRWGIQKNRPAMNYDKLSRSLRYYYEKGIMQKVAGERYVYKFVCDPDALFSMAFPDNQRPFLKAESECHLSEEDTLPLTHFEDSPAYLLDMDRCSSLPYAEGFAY
Chain of ELF4 (Q99607 whole entry): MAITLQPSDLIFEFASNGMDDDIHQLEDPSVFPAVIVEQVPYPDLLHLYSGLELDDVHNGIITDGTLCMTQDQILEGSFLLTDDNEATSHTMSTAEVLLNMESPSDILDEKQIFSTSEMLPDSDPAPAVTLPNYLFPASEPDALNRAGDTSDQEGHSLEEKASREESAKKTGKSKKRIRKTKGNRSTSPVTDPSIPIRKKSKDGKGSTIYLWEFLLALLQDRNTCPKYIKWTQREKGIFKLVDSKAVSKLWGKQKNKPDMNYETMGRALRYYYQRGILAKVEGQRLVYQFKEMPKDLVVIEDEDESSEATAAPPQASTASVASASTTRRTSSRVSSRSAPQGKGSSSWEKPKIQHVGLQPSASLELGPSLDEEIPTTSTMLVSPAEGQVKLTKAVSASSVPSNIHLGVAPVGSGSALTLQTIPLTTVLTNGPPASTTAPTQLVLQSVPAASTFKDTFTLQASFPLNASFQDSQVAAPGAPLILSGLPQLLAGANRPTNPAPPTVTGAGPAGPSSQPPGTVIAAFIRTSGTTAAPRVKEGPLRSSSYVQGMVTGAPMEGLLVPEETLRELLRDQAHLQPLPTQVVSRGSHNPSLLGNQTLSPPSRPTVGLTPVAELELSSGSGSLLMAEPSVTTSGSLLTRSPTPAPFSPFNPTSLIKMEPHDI

With CCTGAA the binding signal [1] was 1.35 fold enrichment (6-mer frequency, TF over GST control), the binding signal [2] was 1.39 fold enrichment (6-mer frequency, TF over GST control) and the binding signal [3] was 1.39 fold enrichment (6-mer frequency, TF over GST control). For the same sequence, the binding signal [4] was 1.41 fold enrichment (6-mer frequency, TF over GST control), the binding signal [5] was 1.35 fold enrichment (6-mer frequency, TF over GST control) and the binding signal [6] was 1.33 fold enrichment (6-mer frequency, TF over GST control). For the same sequence, the binding signal [7] was 1.35 fold enrichment (6-mer frequency, TF over GST control), the binding signal [8] was 1.42 fold enrichment (6-mer frequency, TF over GST control) and the binding signal [9] was 1.32 fold enrichment (6-mer frequency, TF over GST control). For the same sequence, the binding signal [10] was 1.4 fold enrichment (6-mer frequency, TF over GST control), the binding signal [11] was 1.38 fold enrichment (6-mer frequency, TF over GST control) and the binding signal [12] was 1.54 fold enrichment (6-mer frequency, TF over GST control). For the same sequence, the binding signal [13] was 1.28 fold enrichment (6-mer frequency, TF over GST control), the binding signal [14] was 1.31 fold enrichment (6-mer frequency, TF over GST control) and the binding signal [15] was 1.41 fold enrichment (6-mer frequency, TF over GST control). For the same sequence, the binding signal [16] was 1.47 fold enrichment (6-mer frequency, TF over GST control), the binding signal [17] was 1.21 fold enrichment (6-mer frequency, TF over GST control) and the binding signal [18] was 1.22 fold enrichment (6-mer frequency, TF over GST control). The binding signal [19] was 1.38 fold enrichment (6-mer frequency, TF over GST control).
